# Assay results published in PubChem BioAssay AID652126 (The Scripps Research Institute Molecular Screening Center, 2013).
# Where “and” joins values, the source holds several entries; their conditions need not be identical. Equal values may be shown once. Screen size: about 370,000 compounds; about 3,700 (1%) were called active.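 Rule for the calls: active = activation above the mean over all tested compounds plus 3 SD (cut at about 0.9% in these data); inactive = the rest.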 Shown is part of a subset that was picked to be rich in actives. More than one record can exist for a structure, and the calls need not agree.
# Tested on: Nuclear hormone receptor DAF-12 (Strongyloides stercoralis)
# Assay: S. stercoralis DAF-12 nuclear receptor activators, primary screen, cell-based, luminescence, HEK293, GRIP1 co-expression, lit1-tk-luc (AID 652126);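 note: 0% = DMSO-only wells and 100% = 3 µM delta7-dafachronic acid wells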
# Settings: HEK293 ssDAF-12/GRIP1 lit1-tk-luc reporter, at 6.8 µM, stronger effect = higher value, % of 3 µM dafachronic acid response
row,Compound,activation
1,C=CCN1[C@H](CC(C)C)COc2cccc(N3CCCC3)c2S1(=O)=O,-1.93% (inactive)
2,C=CCN1[C@@H](Cc2ccccc2)COc2cccc(N3CCSCC3)c2S1(=O)=O,-1.93% (inactive)
3,COC(=O)CC1CCc2cc(C)cc(C(CC(C)C)NC(=O)[C@H](CC(C)C)NC(=O)OCc3ccccc3)c2O1 (stereo not given in full),-1.68% (inactive)
4,CC(CCN1CCC(C(O)(c2ccccc2)c2ccccc2)CC1)Oc1ccc([N+](=O)[O-])cc1Cl (stereo not given),-0.24% (inactive)
5,CN(CC#CCC(c1ccccc1)c1ccccc1)C(C)(C)C,1.07% (active)
6,O=C(O)CC(Cc1ccccc1)C(=O)Nc1ccc([N+](=O)[O-])cc1 (stereo not given),-1.24% (inactive)
7,COc1ccc(Nc2ccc3ccccc3c2)cc1,2.46% (active)
8,COc1ccc2c(C(=O)c3ccc(C)cc3)n(CCC(N)=O)[n+]([O-])c2c1,0.92% (active)
9,CCS(=O)(=O)N1Cc2ccccc2CC1C(=O)Nc1nc2ccc(F)cc2s1 (stereo not given),0.55% (inactive)
10,CCOC(=O)/C=C/c1ccccc1O,-1.38% (inactive)
11,CN(CCc1ccccc1)c1ccc([N+](=O)[O-])cn1,-0.22% (inactive)
12,CCN(CC)S(=O)(=O)c1ccc(NC(=O)c2cccnc2Cl)c(NC(=O)c2cccnc2Cl)c1,-0.9% (inactive)
13,O=C(NCCC1=CCCCC1)C1CCN(S(=O)(=O)c2ccc(Cl)s2)CC1,-0.79% (inactive)
14,C=CCNc1nc(Nc2ccc(Cl)cc2)nc(OC)n1,-0.26% (inactive)
15,CC(=O)Nc1nc2ncccn2c1-c1ccc(C(F)(F)F)cc1,-0.67% (inactive)
16,CCOC(=O)[C@]12CCCC=C1N(Cc1ccc(OC)cc1)C(=O)[C@@H]2CC(=O)N1CCOCC1,-0.73% (inactive)
17,O=c1onc(-c2cccs2)n1Cc1ccccc1,-1.05% (inactive)
18,COc1cc(/C=N/Nc2nc3ccccc3s2)ccc1O,2.25% (active)
19,CC1CCN(C(=O)CCNC(=O)c2ccccc2)CC1,-0.14% (inactive)
20,COC(=O)C1CN(CCc2ccccc2)CCS(=O)(=O)N1Cc1cccc(Cl)c1 (stereo not given),-0.43% (inactive)
21,C/C(=C\c1ccco1)CN1CCC(N2CCC(C(=O)N3CCOCC3)CC2)CC1,1.16% (active)
22,COc1ccnc(NC(=S)N2CCN(c3ncc(C(F)(F)F)cc3Cl)CC2)c1,-1.56% (inactive)
23,CC(C)NC(=O)CSc1nnc(COc2ccccc2Cl)o1,1.16% (active)
24,C=CS(=O)(=O)N(Cc1nnn(Cc2ccccc2)c1Br)[C@H](C(=O)OC)C(C)C,-1.75% (inactive)

row,Compound,activation
1,COC(=O)[C@H](C(C)C)N(CCCc1cn(Cc2ccccc2)nn1)S(=O)(=O)c1ccc(F)cc1Br,-2.17% (inactive)
2,Cc1cccc(NC(=O)C[C@H]2CC[C@H]3[C@@H](COc4ccc(NC(=O)Nc5ccccc5)cc4C(=O)N3C)O2)c1,-1.84% (inactive)
3,CC1CCCCC1NC(=O)c1cc(=O)[nH]c2ccccc12 (stereo not given),-0.66% (inactive)
4,COc1ccccc1-c1nnc(NC(=O)c2cccc(N3C(=O)CCC3=O)c2)o1,1.57% (active)
5,COc1cccc(/C=C2\CC3(OC(C)=O)CCCN2C3)c1 (stereo not given),-1.47% (inactive)
6,CN(Cc1nc2ccccc2s1)C(=O)c1ccc(F)cc1,1.11% (active)
7,Nc1nonc1C(=O)NCCc1ccccc1,-1.42% (inactive)
8,O=C(Nc1ccccc1F)c1ccc2c(c1)OCO2,1.22% (active)
9,Cc1ccccc1C(=O)Nc1ccccc1Sc1ccccc1,-1.24% (inactive)
10,COC(=O)c1c(NC(=O)COC(=O)[C@@H](NS(=O)(=O)c2ccccc2)C(C)C)sc2c1CCC2,-1.44% (inactive)
11,O=C(NCc1cccs1)C1CCCN(S(=O)(=O)c2ccc([N+](=O)[O-])cc2)C1 (stereo not given),-1.79% (inactive)
12,COc1cccc(C(O)Cc2nc3ccccc3n2C)c1OC (stereo not given),-1.62% (inactive)
13,CC(C)N1CCCCC(NC(=O)c2ccc3ccccc3c2)C1=O (stereo not given),-0.75% (inactive)
14,O=C(CN1C(=O)CCS(=O)(=O)c2ccccc21)NCc1ccc(F)cc1,-1.14% (inactive)
15,CN(C)c1cc(N)c2ccccc2n1 (tested in a mixture with another compound),-0.25% (inactive)
16,CCOc1cc(C)c(S(=O)(=O)NCc2ccccn2)cc1C,0.98% (active)
17,COc1ccc(/C=C2\CC3(OC(C)=O)CCCN2C3)cc1 (stereo not given),-1.25% (inactive)
18,NC(=O)c1c(Nc2nc3c(F)cccc3s2)sc2c1CCCC2,1.29% (active)
19,CC(c1nnc(SCC(=O)Nc2sccc2C#N)n1-c1ccc(Cl)cc1)N(C)C (stereo not given),-0.72% (inactive)
20,Nn1c(SCC(=O)Nc2ccc(S(N)(=O)=O)cc2)nnc1-c1n[nH]c2c1CCC2,-0.68% (inactive)
21,COc1cccc(NC(=O)CC2C(=O)NCCN2C(=S)Nc2ccc(F)cc2)c1 (stereo not given),-1.35% (inactive)
22,CC(C)(C)N(CC#CCC(O)(c1ccccc1)C1CCCC1)CCO (stereo not given),-0.45% (inactive)
23,CC(C)(COC(=O)Nc1ccccc1)COC(=O)Nc1ccccc1,-0.77% (inactive)
24,CC1CCN(C(=O)COC(=O)c2cc(=O)[nH]c3ccccc23)CC1,-0.23% (inactive)

row,Compound,activation
1,O=S(=O)(c1ccc(Br)cc1)c1nc(-c2ccccc2)oc1N1CCOCC1,-0.79% (inactive)
2,O=C(NC1CCCCN(Cc2ccc(Cl)cc2)C1=O)c1ccc(Br)cc1 (stereo not given),-1.36% (inactive)
3,CCC(NC(=O)C1C2C=CC3(CN(Cc4ccccc4)C(=O)C13)O2)c1ccccc1 (stereo not given),-1.54% (inactive)
4,O=C(Nc1ccc(F)cc1)c1cc2c(s1)CCCC2,0.25% (inactive)
5,CCOC(=O)CSc1ncc(-c2cccc(Cl)c2)cn1,-1.41% (inactive)
6,C=CCn1c(SCC(=O)/C(C#N)=C(\C)N)nc2sc(C)c(C)c2c1=O,-1.37% (inactive)
7,Cc1cc(NC(=O)Nc2ccccc2[N+](=O)[O-])no1,0.25% (inactive)
8,O=C(CSc1nc2ccccc2nc1N1CCCCC1)N1CCN(S(=O)(=O)c2cccc([N+](=O)[O-])c2)CC1,-0.71% (inactive)
9,COc1ccc(-c2cc(-c3nnc(SCc4ccc([N+](=O)[O-])cc4)n3N)[nH]n2)cc1,-0.73% (inactive)
10,FC(F)(F)c1ccc2c3n(nc2c1)CCN=C3c1ccc(Cl)cc1,1.01% (active)
11,O=C(COc1ccccc1Cl)Nc1ccccc1C(=O)NC1CC1,-0.61% (inactive)
12,CCC(C)C(=O)Nc1cc([N+](=O)[O-])ccc1Cl (stereo not given),-1.16% (inactive)
13,OC(COc1ccc2ccccc2c1)CN1CCOCC1 (stereo not given),0.96% (active) and -0.96% (inactive)
14,O=S1(=O)c2ccc(N3CCN(Cc4ccccc4F)CC3)cc2Oc2ccccc2CN1Cc1cn(Cc2ccc(Cl)cc2)nn1,-1.5% (inactive)
15,Cc1ccc(C(=O)N(Cc2ccccn2)CC2CCCO2)cc1 (stereo not given),-0.96% (inactive)
16,COc1cccc(N2CCN(CC(=O)N(C)Cc3ccc(F)cc3)CC2)c1,-1.79% (inactive)
17,CC(C)CNC(=O)OCc1cn(Cc2ccc(F)cc2)nn1,-0.96% (inactive)
18,CCc1ccc(NC(=O)CC2C(=O)NCCN2C(=S)Nc2ccccc2)cc1 (stereo not given),-1.42% (inactive)
19,CN1C(=O)/C(=C\c2cc(Br)cs2)c2ccccc21,1.58% (active)
20,C#CCN([C@H](C(=O)OC)C(C)CC)S(=O)(=O)c1ccccc1Br (stereo not given in full),-1.85% (inactive)
21,O=C(OCc1cn(-c2ccc(Cl)c(Cl)c2)nn1)c1ccccc1Cl,-1.04% (inactive)
22,COC(=O)C[C@H]1CC[C@H]2[C@H](COc3ccc(NC(=O)C4CC4)cc3C(=O)N2C)O1,-1.49% (inactive)
23,O=C(Nc1ccccc1)Nc1nc2ccccc2s1,2.17% (active)
24,CCCCC(=O)N[C@@H]1CC[C@@]23CCCN2C(=O)CCC[C@H]3[C@H]1C,-1.42% (inactive)

row,Compound,activation
1,COC(=O)c1sccc1NC(=O)c1ccc(Cl)cc1,0.94% (active)
2,CN1C(=O)/C(=N/OC(=O)c2ccccc2Br)c2ccccc21,-1% (inactive)
3,CCCn1nc(C(=O)Nc2ccc3nc(C)sc3c2)c2ccccc2c1=O,8.45% (active)
4,CCC(=O)N1CCC(C(N)=O)(N2CCCCC2)CC1,-1.29% (inactive)
5,Cc1c(C(N)=O)sc2ncn(CCOc3ccccc3)c(=O)c12,-2.14% (inactive)
6,N#Cc1c(C(F)(F)F)cc(-c2ccc(Cl)cc2)nc1SCC(=O)O,1.77% (active)
7,Cc1ccc(-c2nc3c(C)cc(Br)cn3c2Cc2ccccc2)cc1,-0.47% (inactive)
8,COc1ccc(C(=O)OCCN(C)C2CN(Cc3cn(Cc4cccc(C)c4)nn3)S(=O)(=O)C2)cc1OC (stereo not given),-0.78% (inactive)
9,Cc1ccc(NC(=O)COc2coc(CN3CCc4ccccc4C3)cc2=O)cc1Cl,-1.76% (inactive)
10,COc1ccc(C(CNC(=O)c2cc3c(s2)CCCC3)N2CCOCC2)cc1 (stereo not given),-1.09% (inactive)
11,O=C(Nc1cc(Cl)cc(Cl)c1)OCCN1CCCC12CCC(c1ccccc1)CC2 (stereo not given),-1.99% (inactive)
12,O=C(O)c1ccc(N/N=C/c2cn(-c3ccccc3)nc2-c2cccs2)cc1,1.45% (active)
13,CCOC(=O)[C@]12CCCCC/C=C\1N(Cc1ccc(OC)cc1)C(=O)[C@H]2CC(=O)NCc1ccc(C)o1,-1.69% (inactive)
14,Cc1cnc(NC(=O)c2ccc(Cl)nc2)s1,1.34% (active)
15,CC(C)(C)NC(=O)C(c1cccnc1)N(C(=O)c1cnco1)c1ccc(C(C)(C)C)cc1 (stereo not given),-2.05% (inactive)
16,COc1cccc(/C=C/C(=O)Nc2ccc3c(c2)OCCO3)c1,-0.84% (inactive)
17,COc1ccc(NC2=CC(=S)NC(C)(C)C2)cc1,-0.87% (inactive)
18,C#CCCN([C@H](C(=O)OC)C(C)C)S(=O)(=O)c1ccc(F)cc1Br,-1.1% (inactive)
19,N#CCCN(C(=O)COC(=O)C1CCN(c2ccc(C(F)(F)F)cn2)CC1)c1ccc(F)cc1,-1.01% (inactive)
20,CC(C)(C)NC(=O)Cn1cnc2cc([N+](=O)[O-])ccc2c1=O,-1.52% (inactive)
21,COc1cccc(CNC(=O)C2CCCN(c3nc4ccccc4o3)C2)c1OC (stereo not given),1.04% (active)
22,O=C(CSc1nnc(-c2ccccc2)n1Cc1ccco1)Nc1ccccc1-c1ccccc1,-1.67% (inactive)
23,CC(C)(C)C1CCC(=NNC(=O)c2ccc(Br)o2)CC1 (stereo not given),-0.04% (inactive)
